This passage reports growth results from PubChem BioAssay (NCI).

Compounds without any hit were thinned out: in the full panel of roughly 83,000, 20% have a hit.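 Testing used 96-well plates and a 48-hour single-concentration exposure. Example: -40 means 40% of the starting cells died.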 A number with no mark means an inactive call. Calls of active or inactive are those of the source. Rule for the calls: active = growth percent below 10; inactive = the rest.

Common to all, as to experiment: NCI-60 one-dose screen, 48 h (100 = growth as untreated, 0 = no growth, -100 = all killed)
One experiment concerns HT29 colon. The note with it: 10 µM unless noted.
The subject of a further experiment is SNB-75 CNS. The following applies: 10 µM unless noted.
For the next experiment, the system named is SNB-19 CNS. The following applies: 10 µM unless noted.
Another experiment deals with PC-3 prostate. The note with it: 10 µM unless noted.
A further experiment deals with SK-MEL-5 melanoma. The following applies: 10 µM unless noted.
For the next experiment, the system named is UACC-62 melanoma. The following applies: 10 µM unless noted.
The test system of the next experiment is LOX IMVI melanoma. The note with it: 10 µM unless noted.
The next experiment deals with SK-MEL-2 melanoma. The following applies: 10 µM unless noted.
In another experiment the test system is EKVX NSCLC. The note with it: 10 µM unless noted.
A further experiment has as its system SN12C renal. The note with it: 10 µM unless noted.
In another experiment the test system is UO-31 renal. The following applies: 10 µM unless noted.
The test system of another experiment is TK-10 renal. The note with it: 10 µM unless noted.
For the next experiment, the system named is ACHN renal. The note with it: 10 µM unless noted.
For the next experiment, the system named is CAKI-1 renal. The note with it: 10 µM unless noted.
The subject of a further experiment is A498 renal. The following applies: 10 µM unless noted.
A further experiment has as its system CCRF-CEM leukemia. The following applies: 10 µM unless noted.
For another experiment, the system named is MOLT-4 leukemia. The note with it: 10 µM unless noted.
The next experiment relates to SR leukemia. The following applies: 10 µM unless noted.
The test system of another experiment is SK-MEL-28 melanoma. The following applies: 10 µM.

For `CC(C)C[C@H](C(=O)N[C@@H](C)C(N)=O)N1CC=CCN(O)S1(=O)=O`, the growth with HT29 colon is 93.1% [5 µM]; in the experiment with SNB-75 CNS, 87.4% [5 µM]; in the experiment with SNB-19 CNS, 86.2% [5 µM]; in the experiment with PC-3 prostate it was 100% [5 µM]; in the experiment on SK-MEL-5 melanoma it was 106% [5 µM]; with UACC-62 melanoma, 108% [5 µM]. Moreover, the growth was 95.6% [5 µM] in the experiment with LOX IMVI melanoma; 103% [5 µM] in the experiment with SK-MEL-2 melanoma; 176% [5 µM] with EKVX NSCLC; 106% [5 µM] with SN12C renal; 109% [5 µM] in the experiment with UO-31 renal; 106% [5 µM] in the experiment on TK-10 renal. Besides, the growth in the experiment with ACHN renal was 94.7% [5 µM]; in the experiment on CAKI-1 renal it was 115% [5 µM]; in the experiment with A498 renal, 125% [5 µM]; in the experiment with CCRF-CEM leukemia, 105% [5 µM]; in the experiment on MOLT-4 leukemia it was 102% [5 µM]; in the experiment with SR leukemia, 95.3% [5 µM].

On to `COc1ccc(-c2nsc3c2NC(=O)CC3c2ccc3c(c2)OCCO3)cc1` (centres undefined), for which the growth in the experiment with HT29 colon was -0.622% (active); in the experiment on SNB-75 CNS, 35.1%; in the experiment on SNB-19 CNS, 56.8%; with PC-3 prostate, 23.6%; in the experiment with SK-MEL-5 melanoma, 27%; with UACC-62 melanoma, 32.2%. Moreover, the growth in the experiment with LOX IMVI melanoma is 44.3%; in the experiment with SK-MEL-28 melanoma it was 43.1%; in the experiment with SK-MEL-2 melanoma, 57.5%; with SN12C renal, 44.4%; with UO-31 renal, 53.6%; with TK-10 renal, 43.4%. For the same compound, the growth is 46% in the experiment on ACHN renal; 38.6% with CAKI-1 renal; 19% in the experiment with A498 renal; 14% with CCRF-CEM leukemia; 28.3% in the experiment with MOLT-4 leukemia; 28.9% in the experiment with SR leukemia.

On to `C=C1C(=O)O[C@H]2[C@H]1CC/C(COC(=O)/C=C\C(=O)O)=C\CC[C@@]1(C)O[C@@H]21`, for which the growth in the experiment on HT29 colon is 108%; in the experiment with SNB-75 CNS, 79.4%; in the experiment on SNB-19 CNS, 98.8%; with PC-3 prostate, 102%; with SK-MEL-5 melanoma, 102%; in the experiment with UACC-62 melanoma it was 98%. Moreover, the growth in the experiment on LOX IMVI melanoma was 99.4%; in the experiment on SK-MEL-28 melanoma it was 98.8%; in the experiment with SK-MEL-2 melanoma, 112%; in the experiment with SN12C renal it was 99.1%; in the experiment with UO-31 renal, 85.2%; in the experiment with TK-10 renal it was 106%. Further, the growth in the experiment on ACHN renal is 98%; with CAKI-1 renal, 100%; in the experiment with A498 renal, 93.5%; in the experiment on CCRF-CEM leukemia it was 107%; in the experiment with MOLT-4 leukemia, 110%; in the experiment on SR leukemia, 114%.

Turning to `O=C(Nc1ccc(Cl)cc1)c1cc2ccccc2cc1OP(=O)(O)O`, the growth with HT29 colon is 103%; with SNB-75 CNS, 24.2%; with SNB-19 CNS, 21.6%; in the experiment with PC-3 prostate it was 24.6%; in the experiment on SK-MEL-5 melanoma it was 3.56% (active); in the experiment with UACC-62 melanoma, 35.4%. The growth in the experiment with LOX IMVI melanoma is 22.9%; with SK-MEL-28 melanoma, 35.9%; in the experiment on SK-MEL-2 melanoma, 7.63% (active); in the experiment on EKVX NSCLC, 24.8%; in the experiment with SN12C renal, 41.4%; in the experiment with UO-31 renal, 2.13% (active). Also, the growth in the experiment on TK-10 renal was 18.7%; with ACHN renal, 17.2%; in the experiment on CAKI-1 renal, -8.12% (active); with A498 renal, 28.7%; in the experiment on CCRF-CEM leukemia, 18.2%; in the experiment on MOLT-4 leukemia, 38.9%. Also, the growth with SR leukemia was 53.9%.

`COc1ccc(Cn2c(Br)c3c(c2-c2cc(OC)c(OC)c(OC)c2)CCc2sc(NC(C)=O)nc2-3)cc1`: the growth was 33.7% in the experiment on HT29 colon; 25.3% in the experiment on SNB-75 CNS; 41% in the experiment on SNB-19 CNS; 43.7% in the experiment on PC-3 prostate; 16.6% in the experiment on SK-MEL-5 melanoma; 29.7% with UACC-62 melanoma. Also, the growth in the experiment with LOX IMVI melanoma is 33.3%; in the experiment with SK-MEL-28 melanoma, 39.2%; in the experiment on SK-MEL-2 melanoma, 55.6%; with SN12C renal, 71.9%; with UO-31 renal, 13.9%; in the experiment on TK-10 renal, 70.6%. Moreover, the growth with ACHN renal was 53.7%; in the experiment with CAKI-1 renal, 44%; with A498 renal it was 21.5%; in the experiment on CCRF-CEM leukemia it was 16.9%; in the experiment with MOLT-4 leukemia it was 45.1%; with SR leukemia, 14.3%.

Turning to `O=C(CSc1ncccc1C(=O)O)Nc1ccc(Oc2ccccc2)cc1`, the growth in the experiment on HT29 colon is 115%; in the experiment with SNB-75 CNS it was 88.3%; in the experiment on SNB-19 CNS it was 106%; in the experiment on PC-3 prostate it was 99.8%; with UACC-62 melanoma, 116%; with LOX IMVI melanoma, 92.1%. The growth was 105% in the experiment on SK-MEL-28 melanoma; 106% in the experiment with SK-MEL-2 melanoma; 102% in the experiment on SN12C renal; 78.1% in the experiment with UO-31 renal; 105% in the experiment on TK-10 renal; 107% with ACHN renal. In addition, the growth in the experiment on CAKI-1 renal was 95.8%; in the experiment on A498 renal, 96.7%; with CCRF-CEM leukemia, 99.6%; in the experiment on MOLT-4 leukemia, 84.6%; in the experiment on SR leukemia, 78.2%.

`Clc1ccc(-c2nnc(COc3ccc(C4=NNC(c5ccco5)C4)cc3)o2)cc1` (centres undefined): the growth is 101% with HT29 colon; 84.9% with SNB-75 CNS; 92.5% in the experiment with SNB-19 CNS; 80.8% with PC-3 prostate; 76.3% in the experiment on UACC-62 melanoma; 84.8% with LOX IMVI melanoma. Besides, the growth in the experiment on SK-MEL-28 melanoma is 101%; with SK-MEL-2 melanoma, 106%; in the experiment on SN12C renal, 86.5%; with UO-31 renal, 67.3%; in the experiment with TK-10 renal, 83.4%; in the experiment with ACHN renal it was 94.9%. In addition, the growth in the experiment with CAKI-1 renal was 86.4%; with A498 renal, 83.8%; with CCRF-CEM leukemia it was 84.7%; with MOLT-4 leukemia it was 85.5%; in the experiment with SR leukemia, 80.7%.

On to `COc1ccc(N)c(-c2cc3c(c4c2[nH]c2ccc(OC)cc24)CCCC3)c1`, for which the growth in the experiment with HT29 colon is 76.1%; in the experiment on SNB-75 CNS, 70.9%; in the experiment on SNB-19 CNS, 88.5%; with PC-3 prostate it was 52.9%; in the experiment with SK-MEL-5 melanoma it was 94.7%; in the experiment on UACC-62 melanoma it was 69.5%. The growth is 83.1% in the experiment with LOX IMVI melanoma; 97.7% in the experiment on SK-MEL-28 melanoma; 95.4% in the experiment with SK-MEL-2 melanoma; 72.5% in the experiment with EKVX NSCLC; 87.8% in the experiment on SN12C renal; 57.6% in the experiment on UO-31 renal. In addition, the growth with TK-10 renal is 114%; in the experiment with ACHN renal it was 89.4%; in the experiment with CAKI-1 renal, 67.1%; in the experiment with A498 renal, 88.8%; in the experiment on CCRF-CEM leukemia, 55.4%; in the experiment with MOLT-4 leukemia, 68.8%. Further, the growth in the experiment on SR leukemia was 79.1%.
